p53null 39C tox = selectivity test: cytotoxicity in p53 null cells, nonpermissive temperature; H1299 p53-null (neo) cells, 39C, ATPlite viability, 24 h; Potency, µM (highest dose often 46.1 µM), for the others: at the top dose activity, negative = cell killing, usual class: cytotoxic; 0.97% of 55,000 active; AID 904;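 further: potency means the concentration at half of the fitted maximal effect; 0% = DMSO only and -100% = full killing by 100 µM tamoxifen; nearly all actives have a fitted effect of over 50% in size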
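Temperature-shift cytotoxicity format: compound titrations on p53-null or A138V-expressing H1299 cells held 24 hr at 39C, cell ATP then measured, AC50 from Hill model.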
S16 viability = S16 Schwann cell cytotoxicity. S16 Pmp22-F2sN Schwann cells viability, CellTiter-Glo, 24 h. AID 1508642. 0.48% of 43,000 active. Potency, µM (titrated, usually from 57.5 µM), for the others: at the highest dose activity change, negative = cytotoxicity, hits mostly cytotoxic; further: potency means the concentration at half of the fitted maximal effect; on the % scale 0 is the no-effect control and ±100 the full control effect; nearly all actives have a fitted effect of over 65% in size
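S16 Pmp22-F2sN Schwann cells (500-1,000/well) in phenol-red-free DMEM with 10% FBS received 23 nL compound by pin tool for 24 h at 37 °C. Viability was then read as CellTiter-Glo luminescence after 15 min at room temperature.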
PMP22 txn prim = modulates PMP22 transcription in S16 Schwann cells | S16 Pmp22-F2sN Schwann cells (luciferase reporters placed in the Pmp22 gene), FLuc/NLuc coincidence luminescence, 24 h | Potency, µM (titrated, usually from 57.5 µM), for the others: at the top dose activity change, negative = inhibition, actives largely listed as inhibitors | 2% of 43,000 active | AID 1508649; active means clear falling dose curves in both reporters; inconclusive means both reporters move, but less clearly or upward; inactive means either reporter flat; the % is the NLuc reporter signal; further: potency means the concentration at half of the fitted maximal effect; on the % scale 0 is the no-effect control and ±100 the full control effect
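S16(c9) Schwann cells with FLuc/NLuc coincidence reporter in the Pmp22 3' UTR; compounds pin-transferred, 24 h at 37C. Dual-luciferase read: FLuc first, then NLuc after Stop&Glo, each 10 min at room temperature.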
mTORC1 inh = inhibitors of mTORC1 signaling in Tsc2-/- p53-/- MEF cells | Tsc2-/- p53-/- MEF, phospho-rpS6 immunofluorescence/PI, 24 h | Potency, µM (doses to about 38.3 µM), for the others: at the highest dose activity change, negative = inhibition, hits mostly inhibitors | 0.78% of 44,000 active | AID 493208;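 further: potency means the concentration at half of the fitted maximal effect; plate controls were DMSO for no effect and rapamycin for full effect; nearly all actives have a fitted effect of over 50% in size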
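Plate MEFs (Tsc2-/-, p53-/-, empty vector) in DMEM/10% FBS; after 24 h add compound, incubate 24 h at 37 degree Celsius; fix in PFA/TX-100, block, stain phospho-rpS6 and 10 uM PI; scan at 488 nm; report % positive cells.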
p53null 32C tox = selectivity test: cytotoxicity in p53 null cells, permissive temperature | H1299-neo p53 null cells, ATP luminescence, 24 h, 32C | Potency, µM (doses to about 46.1 µM), for the others: at the highest dose activity change, negative = cytotoxicity, most hits filed as cytotoxic | 0.62% of 55,000 active | AID 903;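 further: potency means the concentration at half of the fitted maximal effect; 0% = DMSO only and -100% = full killing by 100 µM tamoxifen; nearly all actives have a fitted effect of over 55% in size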
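Cells lacking p53 (H1299-neo) are plated at 600 per well and allowed to settle overnight at 37C. Test compounds (up to 46 uM) are added and held 24 hours at 32C, then ATP is quantified by luminescence.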
NLuc saturating = inhibits NanoLuc at saturating substrate, PMP22 counter-screen. shares compounds with PMP22 txn prim. Secreted NLuc enzyme (filtered S16 cell medium), Nano-Glo luminescence. Potency, µM (titrated, usually from 57.5 µM), for the others: top-dose activity change, negative = inhibition, most hits filed as inhibitors. 4% of 690 active. AID 1508638; further: potency means the concentration at half of the fitted maximal effect; on the % scale 0 is the no-effect control and ±100 the full control effect
NLuc Km ctr = NanoLuc inhibition at Km substrate, PMP22 artifact check; shares compounds with PMP22 txn prim; secreted NLuc enzyme, coelenterazine luminescence, Km conditions; Potency, µM (doses to about 57.5 µM), for inactives: top-dose activity change, negative = inhibition, usual class: inhibitors; 5% of 690 active; AID 1508639; further: potency means the concentration at half of the fitted maximal effect; on the % scale 0 is the no-effect control and ±100 the full control effect
FLuc ctr PMP22 = firefly luciferase enzyme inhibition artifact for PMP22 screen; Potency, µM (doses to about 57.5 µM), for inactives: at the highest dose activity, negative = inhibition, usual class: inhibitors; purified P. pyralis FLuc, luminescence, 10 min; AID 1508640; 690 tested, under 10 active; shares compounds with PMP22 txn prim; further: % of control where 0% means no effect
Target sequence (P08659 whole entry, looked up): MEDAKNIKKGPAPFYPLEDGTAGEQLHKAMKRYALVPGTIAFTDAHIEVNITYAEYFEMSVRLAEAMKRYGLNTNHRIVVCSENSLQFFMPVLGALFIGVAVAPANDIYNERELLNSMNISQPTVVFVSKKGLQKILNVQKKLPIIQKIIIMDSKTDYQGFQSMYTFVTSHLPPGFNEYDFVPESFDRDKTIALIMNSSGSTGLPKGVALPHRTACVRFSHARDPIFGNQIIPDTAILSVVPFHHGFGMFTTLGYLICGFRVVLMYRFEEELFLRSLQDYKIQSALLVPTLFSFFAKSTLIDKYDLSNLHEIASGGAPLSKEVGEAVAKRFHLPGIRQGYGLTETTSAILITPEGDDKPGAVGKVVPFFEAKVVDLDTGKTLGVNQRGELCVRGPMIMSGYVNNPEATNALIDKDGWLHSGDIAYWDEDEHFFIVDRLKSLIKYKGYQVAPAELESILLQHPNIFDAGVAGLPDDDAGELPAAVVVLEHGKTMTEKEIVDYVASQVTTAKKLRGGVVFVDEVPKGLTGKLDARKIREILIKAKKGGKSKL
S16 F2sN tox cnf = S16 Schwann cell cytotoxicity, confirmatory. shares compounds with PMP22 txn prim. S16 Schwann cells viability, CellTiter-Glo ATP luminescence, 24 h. Potency, µM (highest dose often 57.5 µM), for inactives: top-dose activity change, negative = viability loss, usual class: cytotoxic. 7% of 690 active; further: potency means the concentration at half of the fitted maximal effect; on the % scale 0 is the no-effect control and ±100 the full control effect
PMP22 txn cnf = PMP22 transcription modulation, confirmatory. shares compounds with PMP22 txn prim. S16 Schwann cells Pmp22-F2sN, dual luciferase, 24 h. Potency, µM (highest dose often 57.5 µM), for the others: at the highest dose activity change, negative = inhibition, actives largely listed as inhibitors. 22% of 690 active; active means clear falling dose curves in both reporters; inconclusive means both reporters move, but less clearly or upward; inactive means either reporter flat; the % is the FLuc reporter signal; further: potency means the concentration at half of the fitted maximal effect
An asterisk follows results filed as active; ? = inconclusive; . = not tested or not shown; [ ] = another dose, or the depositor's remark. Sampled rows, rich in hits. Any-hit rate of the full collection: about 3.2%. Unless noted, the call rests on the fitted dose curve; in most records, active means well fitted curve in the direction sought with a large enough effect; inconclusive means small, poorly fitted or top-dose-only effect, or another doubt; inactive means no such curve, though single readings can be large; an effect the other way counts as inactive or inconclusive.

SMILES | p53null 39C tox | S16 viability | PMP22 txn prim | mTORC1 inh | p53null 32C tox | NLuc saturating | NLuc Km ctr | FLuc ctr PMP22 | S16 F2sN tox cnf | PMP22 txn cnf
COc1cc2nc(Nc3cccc(C)c3)nc(N)c2cc1OC | ? | -27% | ? | ? | ? | . | . | . | . | .
CCCCC(=O)Nc1cc(-c2cn3cccnc3n2)ccc1C | 16% | 8% | -3% | -1% | -5% | . | . | . | . | .
O=S(=O)(c1ccc(Br)cc1)c1nnn2c1nc(Nc1cccc(C(F)(F)F)c1)c1sccc12 | 11% | -5% | ? | 4% | 2% | . | . | . | . | .
CCOC(=O)c1cc2c(=O)n3ccccc3nc2n(CC(C)C)c1=NC(=O)COc1ccc(Cl)cc1 | -8% | -6% | 16µM* | 2% | -2% | -15% | 1% | -4% | -26% | ?
CCOc1ccc(S(=O)(=O)Nc2cccc(-c3ccc(N4CCC(C)CC4)nn3)c2)cc1 | ? | . | . | -3% | ? | . | . | . | . | .
OCCCn1c(-c2ccc(F)cc2)csc1=Nc1ccc(F)cc1 | 1% | ? | ? | -4% | -4%[9.22 µM] | . | . | . | . | .
COc1ccc(CNC(=O)CN2C(=O)CSc3ccc(S(=O)(=O)N4CCC(C)CC4)cc32)cc1 | 11% | -6% | 0% | 2% | -2% | . | . | . | . | .
Cc1ccc(N2CCN(c3nc4c(S(=O)(=O)c5ccc(C)c(C)c5)nnn4c4ccccc34)CC2)c(C)c1 | -2% | -1% | 5% | -3% | -1% | . | . | . | . | .
Cc1ccc2c(c1)c(=O)c1ccccc1n2CCCC(=O)Nc1ccc(C)c(F)c1 | -6% | ? | ? | 21% | -2% | . | . | . | . | .
O=C(COc1ccc(F)cc1)Nc1ccc2nc(SCc3ccccc3)sc2c1 | -2% | 17% | 7µM* | -13% | -10% | -1% | -1% | 8% | -6% | ?
CCS(=O)(=O)c1ncc(Cl)c(C(=O)NCc2ccccc2)n1 | -15% | ? | 8.4µM* | 2.6µM* | ? | -7% | -20% | 3% | 15µM* | 6.9µM*
Clc1ccc(-c2noc3ncnc(N4CCCCC4)c23)cc1 | -4% | -21% | 12µM* | -24% | 4% | -7% | 5% | -5% | -7% | -38%
CC(C)Sc1nc2sc3c(c2c(=O)n1-c1ccccc1)CCCC3 | 13% | 14% | ? | 4% | -1% | . | . | . | . | .
COc1ccc(S(=O)(=O)n2nc(-c3ccco3)nc2NCc2ccc(OC)c(OC)c2)cc1 | -4% | 3% | -24% | 1% | -8% | . | . | . | . | .
Cc1nc(N2CCCC2)c2c(C(=O)Nc3ccc(Br)cc3F)c(C)oc2n1 | -16% | 9% | -12% | 3% | -2% | . | . | . | . | .
Cc1ccc(OCC(=O)Nc2ccc(S(=O)(=O)Nc3ncccn3)cc2)c(C(C)(C)C)c1 | 1% | -15% | -20% | 12% | 6% | . | . | . | . | .
O=C(NCCCN1CCN(c2ccc(F)cc2)CC1)c1ccc2nc(Cc3ccccc3)oc2c1 | -7% | -10% | 16µM* | -4% | 3% | -18% | 3% | 0% | -13% | ?
CCN(CC)c1ccc(NC(=O)C(Cc2ccccc2)NS(=O)(=O)c2ccc(Br)s2)c(C)c1 (stereo unspecified) | -11% | -4% | -25% | ? | 1% | . | . | . | . | .
COc1cccc(CNC(=O)Nc2ccc3c(c2)N(C)C(=O)c2ccccc2S3)c1 | -3% | ? | 18µM* | -10% | -6% | ? | ? | -16% | -2% | ?
CCOc1ccc(CNS(=O)(=O)c2cc(-c3cc(C)no3)ccc2C)cc1OC | -5% | 0% | -9% | 3% | -9% | . | . | . | . | .
CCOc1ccccc1NC(=O)C1CCN(S(=O)(=O)c2c(C)noc2/C=C/c2ccco2)CC1 | 11% | 0% | 9.5µM* | -14% | 3% | ? | -4% | 6% | 9% | -15%
CCc1ccccc1NC(=O)Cn1nnc(C(=O)NCc2cccs2)c1N | 6% | -16% | ? | -3% | 17% | -7% | 2% | -7% | -8% | ?
Cc1cccc(C(=O)NCC(c2cccs2)S(=O)(=O)c2cccs2)c1 (stereo unspecified) | 37% | 4% | -3% | 1% | -3% | . | . | . | . | .
CC1CCN(S(=O)(=O)c2ccc3ncn(CC(=O)Nc4ccccc4C(F)(F)F)c(=O)c3c2)CC1 | . | 0% | ? | 3% | . | -12% | 2% | 5% | -11% | -15%
CCc1ccccc1Nc1nn2c(=O)c3ccc(C(=O)NCc4ccccc4OC)cc3nc2s1 | -13% | -4% | -20% | -1% | 7% | . | . | . | . | .
SMILES | p53null 39C tox | S16 viability | PMP22 txn prim | mTORC1 inh | p53null 32C tox | NLuc saturating | NLuc Km ctr | FLuc ctr PMP22 | S16 F2sN tox cnf | PMP22 txn cnf
CCCCNC(=O)c1ccc(-c2nc(CS(=O)(=O)c3ccc(C)cc3)c(C)o2)cc1 | -16% | -3% | ? | -6% | 12% | . | . | . | . | .
COc1ccc(C(=O)Nc2nnc(SCc3cc(=O)c4cc(C)cc(C)c4[nH]3)s2)cc1 | -11% | -8% | -10% | -9% | -1% | . | . | . | . | .
CCOc1ccc2nc(N3CCN(C(=O)c4ccc(S(=O)(=O)CC)cc4)CC3)sc2c1 | 19% | -28% | -26% | -5% | -13% | . | . | . | . | .
Cc1ccc(-c2c(C)n3c4c(=O)n(C)c(=O)n(C)c4nc3n2-c2cccc(O)c2)cc1 | ? | 7% | 16µM* | -1% | ? | ? | ? | -5% | -6% | ?
O=C(CCS(=O)(=O)c1ccc(Br)s1)Nc1cc(C(F)(F)F)cc(C(F)(F)F)c1 | ? | ? | 20µM* | -29% | 5% | 0% | -14% | -4% | ? | ?
Cc1ccc(C)n1-c1nnc(N2CCCC(C(=O)NCc3cccc(F)c3)C2)s1 (stereo unspecified) | -3% | -15% | 15µM* | -10% | -6% | -6% | -13% | 0% | -1% | ?

Screening data: PubChem, National Center for Advancing Translational Sciences (NCATS)
